The values that follow come from PubChem BioAssay.

A short description of assay [1]: kinase inhibitors against Plasmodium liver-stage infection, cell-based, known kinase inhibitor set, luminescence, hepatoma host viability (AID 624392).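 Also: infected cells incubated roughly two days before readout.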 Conditions: Plasmodium liver stage in hepatoma cells, luciferase luminescence, concentration not given here; liver cell % of control: measured here: host liver cell viability; parasite % of control: stronger effect = lower value.

Assay [2] is described as follows: modulators of glucocorticoid suppression of NF-kB, cell-based, luciferase, IL-1B stimulus, dexamethasone (AID 624486).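 As to percent of negative control (+Dex): 100% = mean signal of vehicle control wells on the plate.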 Conditions: NF-kB luciferase reporter, IL-1B + dexamethasone, luminescence; percent of negative control (+Dex): actives lie on both sides, concentration not given here; z-score: measured here: IL-1B alone, no Dex. For orientation: In a reporter assay the amount or activity of a reporter protein is the signal.

Assay [3] addresses Cellular tumor antigen p53 (Homo sapiens) (UniProt P04637). Put plainly: kinase inhibitors altering GFP-p53 stability in HPV16-positive cells, imaging, known kinase inhibitor set, EGFP/DsRed ratio (AID 1053116).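 Also: cells exposed to compounds for 24 h at 37 °C before reading.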 Conditions: stronger effect = higher value; EGFP object count: measured here: GFP-p53 positive objects count.
Assay [4] in a line: IRF3 reporter activation in THP-1 macrophages, cell-based, PMA-stimulated THP-1, luminescence (AID 1053176). The conditions noted are these: PMA-differentiated THP-1, IRF3 reporter luminescence; stronger effect = higher value.

Several values for one entry are separate records, joined by “and”; a condition that tells them apart may be missing. Identical values can stand only once. Activity calls are given as the source filed them. No rule for the calls is given here.

Chain of Cellular tumor antigen p53 (Homo sapiens) (P04637 whole entry, looked up): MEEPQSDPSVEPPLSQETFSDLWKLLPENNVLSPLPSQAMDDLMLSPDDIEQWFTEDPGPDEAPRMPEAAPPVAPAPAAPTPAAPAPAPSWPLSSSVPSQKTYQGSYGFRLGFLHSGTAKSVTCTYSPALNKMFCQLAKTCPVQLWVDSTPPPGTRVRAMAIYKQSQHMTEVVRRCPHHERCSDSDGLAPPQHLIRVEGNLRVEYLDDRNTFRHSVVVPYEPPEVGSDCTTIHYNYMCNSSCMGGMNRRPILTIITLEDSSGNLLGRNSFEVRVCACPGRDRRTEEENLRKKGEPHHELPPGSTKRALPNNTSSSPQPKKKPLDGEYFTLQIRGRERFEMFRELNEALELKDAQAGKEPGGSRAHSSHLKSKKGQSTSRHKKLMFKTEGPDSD

Turning to `O=C1NC(=NCCCc2ccccc2)SC1=Cc1ccc2ncccc2c1`, in assay [1], the liver cell % of control was determined as 104% and the parasite % of control is 43% (inactive). For the same compound, in assay [2], the percent of negative control (+Dex) was 83% (inactive) and the z-score is -0.69. In assay [3], the EGFP object count was 5 and the EGFP/DsRed ratio was 0.104 (inactive). Further, the fraction signal in assay [4] is -0.011 (inactive).

For the compound `Cn1cc(C2=C(c3cn(C)c4ncccc34)C(=O)NC2=O)c2ccccc21`, in assay [1], the liver cell % of control is 95.3% and the parasite % of control was 38.8% (inactive). Moreover, in assay [2], the percent of negative control (+Dex) was 100% (inactive) and the z-score is -0.87. In addition, in assay [3], the EGFP object count came to 20 and the EGFP/DsRed ratio was 0.579 (inactive). The fraction signal in assay [4] was -0.009 (inactive).

Take `CC(=O)NC(Cc1ccc(OP(=O)(O)O)cc1)C(=O)NC1CCC(=O)N2CCCC(C(=O)NCc3cccc4ccccc34)N2C1=O` (configuration not stated): in assay [1], the liver cell % of control worked out at 98.5% and the parasite % of control was 45.1% (inactive). Also, in assay [2], the percent of negative control (+Dex) is 100% (inactive) and the z-score is -0.165. Moreover, in assay [3], the EGFP object count was 8 and the EGFP/DsRed ratio is 0.214 (inactive). The fraction signal in assay [4] is -0.0075 (inactive).

Take `CC(=O)Nc1ccc2c(c1)C(c1ccccc1Cl)=Nc1c(n[nH]c1C)N2`: in assay [1], the liver cell % of control was found to be 93.6% and the parasite % of control is 30.4% (inactive). Moreover, in assay [2], the percent of negative control (+Dex) is 95% (inactive) and the z-score was -0.58. In assay [3], the EGFP object count turned out to be 28.5 and the EGFP/DsRed ratio is 0.33 (inactive). Besides, the fraction signal in assay [4] is -0.003 (inactive).

`CNCC1CCn2c(c(C3=C(c4cn(C)c5ccccc45)C(=O)NC3=O)c3ccccc32)C1` (configuration not stated): in assay [1], the liver cell % of control was found to be 101% and the parasite % of control was 45.7% (inactive). For the same compound, in assay [2], the percent of negative control (+Dex) was 94.5% (inactive) and the z-score was -0.52. Also, in assay [3], the EGFP object count was found to be 1 and the EGFP/DsRed ratio was 0.0128 (inactive). Further, the fraction signal in assay [4] is -0.0115 (inactive).

As to `Nc1c(C(=O)c2ccc(-c3cccnc3)cc2)cnn1-c1ccc(F)cc1`, in assay [1], the liver cell % of control was found to be 93.2% and the parasite % of control was 36.7% (inactive). In addition, in assay [2], the percent of negative control (+Dex) was 112% (inactive) and the z-score was determined as 0.835. In assay [3], the EGFP object count was determined as 5.5 and the EGFP/DsRed ratio was 0.226 (inactive). In addition, in assay [4], the fraction signal was -0.0025 (inactive).

Regarding `CNCCCn1cc(C2=C(c3cn(C)c4ccccc34)C(=O)NC2=O)c2ccccc21`, in assay [1], the liver cell % of control was determined as 82% and the parasite % of control is 60.5% (inactive). Besides, in assay [2], the percent of negative control (+Dex) is 102% (inactive) and the z-score was 0.035. In addition, in assay [3], the EGFP object count stood at 2.5 and the EGFP/DsRed ratio is 0.00316 (inactive). Besides, the fraction signal in assay [4] was -0.0095 (inactive).

With `COc1cccc(C2=C(c3cn(C)c4ccc(Cl)cc34)C(=O)NC2=O)c1`, in assay [1], the liver cell % of control is 197% and the parasite % of control is 11.6% (inactive). In assay [2], the percent of negative control (+Dex) is 139% (inactive) and the z-score is 0.245. Moreover, in assay [3], the EGFP object count worked out at 13.5 and the EGFP/DsRed ratio is 0.277 (inactive). Moreover, the fraction signal in assay [4] was -0.0075 (inactive).

For `O=C1NC(=NCCc2cccc(Cl)c2)SC1=Cc1ccc2ncccc2c1`, in assay [1], the liver cell % of control came to 131% and the parasite % of control was 170% (inactive). Further, in assay [2], the percent of negative control (+Dex) was 89.5% (inactive) and the z-score was -0.11. Moreover, in assay [3], the EGFP object count worked out at 15 and the EGFP/DsRed ratio is 0.216 (inactive). Further, the fraction signal in assay [4] was -0.0025 (inactive).

With `Cn1cc(C2=C(c3ccccc3C(F)(F)F)C(=O)NC2=O)c2ccccc21`, in assay [1], the liver cell % of control came to 149% and the parasite % of control is 31% (inactive). In assay [2], the percent of negative control (+Dex) is 114% (inactive) and the z-score came to 0.1. Further, in assay [3], the EGFP object count was 32.5 and the EGFP/DsRed ratio is 0.646 (inactive). Also, the fraction signal in assay [4] is 0.01 (inactive).

On to `Cn1cc(C2=C(c3cn(-c4ccccc4)c4ccccc34)C(=O)NC2=O)c2ccccc21`, for which, in assay [1], the liver cell % of control amounted to 108% and the parasite % of control is 63.3% (inactive). In assay [2], the percent of negative control (+Dex) was 99% (inactive) and the z-score was 0.65. Moreover, in assay [3], the EGFP object count amounted to 3 and the EGFP/DsRed ratio was 0.0255 (inactive). Moreover, the fraction signal in assay [4] was 0.01 (inactive).

`CC(=O)Nc1ccc2c(c1)c(C1=C(c3cn(C)c4ccccc34)C(=O)NC1=O)cn2C`: in assay [1], the liver cell % of control stood at 87.4% and the parasite % of control was 47.8% (inactive). For the same compound, in assay [2], the percent of negative control (+Dex) was 97.5% (inactive) and the z-score is -1.79. Besides, in assay [3], the EGFP object count was found to be 35.5 and the EGFP/DsRed ratio is 0.557 (inactive). Moreover, in assay [4], the fraction signal was -0.0135 (inactive).

Take `O=c1c(Oc2ccc(F)cc2F)cc2cnc(NC3CCOCC3)nc2n1C1CC1`: in assay [1], the liver cell % of control is 113% and the parasite % of control was 52.9% (inactive). Besides, in assay [2], the percent of negative control (+Dex) was 92.5% (inactive) and the z-score was -0.435. Further, in assay [3], the EGFP object count came to 4 and the EGFP/DsRed ratio is 0.269 (inactive). Besides, in assay [4], the fraction signal was -0.0095 (inactive).

Regarding `Cn1cc(C2=C(c3c(S(C)=O)n(C)c4ccccc34)C(=O)NC2=O)c2ccccc21` (configuration not stated), in assay [1], the liver cell % of control is 123% and the parasite % of control is 78.6% (inactive). In assay [2], the percent of negative control (+Dex) is 97.5% (inactive) and the z-score turned out to be 0.295. For the same compound, in assay [3], the EGFP object count was found to be 5 and the EGFP/DsRed ratio was 0.591 (inactive). Further, the fraction signal in assay [4] is -0.003 (inactive).

`CN1CCN(c2ccc(Nc3nc(N)c(C(=O)c4ccc5c(c4)OCCO5)s3)cc2)CC1`: in assay [1], the liver cell % of control is 108% and the parasite % of control was 46.7% (inactive). In assay [2], the percent of negative control (+Dex) is 138% (inactive) and the z-score worked out at 3.58. In assay [3], the EGFP object count is 4.5 and the EGFP/DsRed ratio is 0.151 (inactive). Moreover, the fraction signal in assay [4] was -0.018 (inactive).

With `CC(CS(C)(=O)=O)Nc1ncc2cc(Oc3ccc(F)cc3F)c(=O)n(C)c2n1` (configuration not stated), in assay [1], the liver cell % of control was 125% and 102%; the parasite % of control was 49.1% (inactive) and 48.7% (inactive). In assay [2], the percent of negative control (+Dex) is 99.5% (inactive) and 101% (inactive); the z-score was 0.115 and 0.87. In assay [3], the EGFP object count was 5.5 and 3.5; the EGFP/DsRed ratio is 0.387 (inactive) and 0.111 (inactive). For the same compound, in assay [4], the fraction signal was -0.005 (inactive) and -0.0115 (inactive).

As to `Cn1cc(C2=C(c3cccc([N+](=O)[O-])c3)C(=O)NC2=O)c2ccccc21`, in assay [1], the liver cell % of control was determined as 86.9% and the parasite % of control was 3.57% (inactive). Besides, in assay [2], the percent of negative control (+Dex) was 106% (inactive) and the z-score was -2.63. For the same compound, in assay [3], the EGFP object count came to 14 and the EGFP/DsRed ratio is 0.255 (inactive). Besides, the fraction signal in assay [4] was 0.0015 (inactive).

Take `O=C1C(c2c[nH]c3ccccc23)=C(c2c[nH]c3ccccc23)C(=O)N1O`: in assay [1], the liver cell % of control worked out at 107% and the parasite % of control was 29% (inactive). Moreover, in assay [2], the percent of negative control (+Dex) is 94% (inactive) and the z-score is -1.25. Besides, in assay [3], the EGFP object count was 5.5 and the EGFP/DsRed ratio is 0.0849 (inactive). Besides, in assay [4], the fraction signal was 0.0015 (inactive).

With `CC(=O)N[C@H](Cc1ccc(OP(=O)(O)O)cc1)C(=O)N[C@@H]1CCC(=O)N2CCC[C@@H](C(=O)N[C@H]3CCc4ccccc43)N2C1=O`, in assay [1], the liver cell % of control is 122% and the parasite % of control was 61.5% (inactive). In assay [2], the percent of negative control (+Dex) is 95.5% (inactive) and the z-score worked out at 0.9. In addition, in assay [3], the EGFP object count is 6 and the EGFP/DsRed ratio is 0.211 (inactive). For the same compound, in assay [4], the fraction signal was -0.003 (inactive).

On to `CS(=O)(=O)CCn1c(=O)c(Oc2ccc(F)cc2F)cc2cnc(NC3CCOCC3)nc21`, for which, in assay [1], the liver cell % of control came out at 122% and the parasite % of control was 63% (inactive). Also, in assay [2], the percent of negative control (+Dex) was 99% (inactive) and the z-score turned out to be 0.47. In addition, in assay [3], the EGFP object count was found to be 2 and the EGFP/DsRed ratio was 0.0579 (inactive). The fraction signal in assay [4] was 0.0015 (inactive).

Turning to `O=C1NC(=NC(CO)Cc2ccccc2)SC1=Cc1ccc2ncccc2c1` (configuration not stated), in assay [1], the liver cell % of control is 107% and 106%; the parasite % of control was 258% (inactive) and 60% (inactive). Also, in assay [2], the percent of negative control (+Dex) was 91.5% (inactive) and 102% (inactive); the z-score was -0.515 and 0.03. Further, in assay [3], the EGFP object count is 6.5 and 4; the EGFP/DsRed ratio was 0.117 (inactive) and 0.195 (inactive). Moreover, the fraction signal in assay [4] is -0.0075 (inactive) and -0.0115 (inactive).
